Source: PubChem (National Center for Advancing Translational Sciences (NCATS))
Pf Dd2 inh: Plasmodium falciparum Dd2 growth inhibition; P. falciparum Dd2 growth, SYBR Green, 72 h; Potency, µM (series often up to 28.9 µM), hits mostly inhibitors; 120,000 tested, 4.3% active; active means well fitted inhibition curve with a large enough effect; further: nearly all actives have a fitted effect of over 65% in size
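Readout: SYBR Green fluorescence, 485 nm excitation, 535 nm emission, after ~16 h lysis at 37C. Before that, Dd2-infected red cells (2.5% hematocrit) grew 72 h with compound, 29 uM top final concentration.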
Hits are given with their value; [ ] = another dose, or the depositor's remark. Many of the other results were omitted from the sample, so hits are more common in it than they were.

Results for CCC(=O)N1CCC(c2noc(COC)n2)C1 (stereo not drawn) ?
Pf Dd2 inh: inactive

What do the screens show for `O=C(NCc1cccc(F)c1)c1cnc2c(c1)N(C(=O)Cc1cccc(C(F)(F)F)c1)CCC2`?
Pf Dd2 inh: inactive

What do the screens show for `Cc1nc(-c2ccccc2)n(Cc2nc(-c3cccc(Cl)c3)oc2C)c(=O)c1CCO`?
Pf Dd2 inh: inactive

How did COc1ccc(Nc2ncc3c(n2)CCN(Cc2cc(Br)cs2)C3)c(OC)c1 do in these assays?
Pf Dd2 inh: inactive

Results for Cc1cc2cc(-c3c(C)noc3C)nc(NC3CCN(C)CC3)c2o1 ?
Pf Dd2 inh: 10µM

What do the screens show for `CC(C)CCNC(=O)c1cc(-c2ccc(Br)s2)nc2ccccc12`?
Pf Dd2 inh: inactive

How did Cn1c(=O)n([C@H]2CCCN(C(=O)Nc3ccc(F)cc3F)C2)c2ncccc21 do in these assays?
Pf Dd2 inh: inactive

Results for O=C1NCCCCCCN(C(=O)c2ccccn2)[C@H]2CCC[C@@H]12 ?
Pf Dd2 inh: inactive

How did Cc1cccc(Cn2cc(/C=C(/C#N)C(=O)Nc3cccc(Cl)c3)c3ccccc32)c1 do in these assays?
Pf Dd2 inh: 3.5µM

Results for Cc1ccccc1CN1Cc2nc(N3CCCC3)ccc2OCC1=O ?
Pf Dd2 inh: 10µM

How did CNC(=O)[C@H]1C[C@H](Oc2ccccc2)CN1C(=O)Nc1ccc2c(c1)OCCO2 do in these assays?
Pf Dd2 inh: inactive

How did COc1ccc(CN2CCCC3(CC(Cc4ccccc4)=NO3)C2)cc1 (stereo not drawn) do in these assays?
Pf Dd2 inh: inactive

How did O=C1NCCOCCN(S(=O)(=O)c2cccnc2)[C@H]2CCC[C@@H]12 do in these assays?
Pf Dd2 inh: inactive

Results for CCOc1ccc(-c2cn3c(n2)sc2cc(C(=O)NCCCN4CCCCC4)ccc23)cc1 ?
Pf Dd2 inh: 2.5µM

How did Cc1ccc(Cn2c(C(=O)NCc3ccccc3Cl)cc3sccc32)cc1 do in these assays?
Pf Dd2 inh: 11.2µM

Results for OCc1cccc(-c2ccc3ncc(Nc4cccc(F)c4)n3n2)c1 ?
Pf Dd2 inh: inactive

How did Cc1cccc(CNC(=O)[C@H]2CCC[C@H]2NC(=O)c2cnc(C)cn2)c1 do in these assays?
Pf Dd2 inh: inactive

How did CNC(=O)c1cnc2c(c1)N(Cc1ccccc1)CCC2 do in these assays?
Pf Dd2 inh: inactive

How did COC[C@@H]1CN(C(=O)Cc2cccc(OC)c2)C[C@H]1c1nc(C)no1 do in these assays?
Pf Dd2 inh: inactive

How did Cc1ccc(CSCC(=O)N2CCN(c3cc(Cl)ccc3C)CC2)cc1 do in these assays?
Pf Dd2 inh: inactive

Results for CCN1C(=O)C2(CCN(S(=O)(=O)Cc3ccccc3)CC2)c2ccccc21 ?
Pf Dd2 inh: inactive

How did c1cc2nnc(C3CCC3)n2nc1N1CCOCC1 do in these assays?
Pf Dd2 inh: inactive

How did CC(C)(C)C1CCc2c(sc(NC(=O)C3c4ccccc4Oc4ccccc43)c2C(N)=O)C1 (stereo not drawn) do in these assays?
Pf Dd2 inh: 13µM

Results for Cc1nc(CN2Cc3nc(-c4cnn(Cc5ccccc5)c4)ccc3OCC2=O)cs1 ?
Pf Dd2 inh: 10µM

How did CCO[C@H]1CN(C(=O)CCc2ccc(-c3ccccc3)cc2)C[C@@H]1O do in these assays?
Pf Dd2 inh: inactive

What do the screens show for `Cc1cc(C)c(NC(=O)CSc2nncn3c2cc2oc(C)cc23)c(C)c1`?
Pf Dd2 inh: inactive[5.79 µM]

Results for CCn1ccnc1CN1CCCC12CCN(c1ccc(C(F)(F)F)cn1)CC2 ?
Pf Dd2 inh: inactive

What do the screens show for `N#Cc1ccc(C(=O)N2CCCN(C(=O)C3CC3)C(c3ccccc3)CC(=O)NCC2)cc1` (stereo not drawn)?
Pf Dd2 inh: inactive

Results for COc1ccc(C(=O)N2CCC3(C2)C(=NC2CCCCC2)NC(=O)N3c2cccc(OC)c2)cc1 (stereo not drawn) ?
Pf Dd2 inh: inactive

Results for Cc1ccc(NS(=O)(=O)c2ccccc2)c(=O)n1CC(=O)NC(C)c1ccccc1 (stereo not drawn) ?
Pf Dd2 inh: inactive

Results for CCc1ccccc1NC(=O)Cn1cccc1-c1nc(-c2ccccc2)no1 ?
Pf Dd2 inh: 2.8µM

Results for CCN1CCCC2(Cc3ccccc3CN(C(=O)CCNC(C)=O)C2)C1 (stereo not drawn) ?
Pf Dd2 inh: inactive

What do the screens show for `Cc1ccc(NC(=O)N2CCc3c(C(=O)NCCc4ccccn4)cccc32)cc1`?
Pf Dd2 inh: inactive

Results for CCn1cc(C(=O)NCc2ccc(C)cc2)c(=O)c2cc(S(=O)(=O)N3CCC(C)CC3)ccc21 ?
Pf Dd2 inh: inactive

How did Cc1ccc(C(=O)N2CCC3(CC2)NC(=O)N(c2ccccc2Cl)N3)c(C)c1 do in these assays?
Pf Dd2 inh: inactive

Results for CNC(=O)c1c(NC(=O)c2ccc(S(=O)(=O)N3CCC(C)CC3)cc2)sc2c1CCC2 ?
Pf Dd2 inh: inactive

What do the screens show for `COc1ccc(-c2cc(N3CCN(C(=O)c4ccc(C)cc4)CC3)n[nH]2)cc1`?
Pf Dd2 inh: inactive

How did CC(=O)c1cc(C(=O)N2C[C@@H](C(=O)O)[C@H](c3ccccc3)C2)c(=O)[nH]c1C do in these assays?
Pf Dd2 inh: inactive

How did Cc1nc(C)c(C(=O)NC2CC(c3nnc(Cn4ccnc4)n3C)C2)s1 (stereo not drawn) do in these assays?
Pf Dd2 inh: inactive

What do the screens show for `COc1cc(OC)c(NC(=O)c2ccc3c(Cl)c4c(nc3c2)CCCC4)cc1Cl`?
Pf Dd2 inh: inactive

How did COc1ccc(-c2nc3c(c(SCC(=O)Nc4ccccc4F)n2)Cc2cc(C)ccc2O3)cc1 do in these assays?
Pf Dd2 inh: inactive

Results for CC1(C(=O)NCc2cccc(F)c2)COCc2cnc(Nc3ccccc3)nc21 (stereo not drawn) ?
Pf Dd2 inh: inactive

How did O=C1CCN(C(=O)Cc2ccccc2)CCCC(CO)CCN1 (stereo not drawn) do in these assays?
Pf Dd2 inh: inactive

Results for CC(=O)N1Cc2ccccc2CC2(CCCN(CC3CCOCC3)C2)C1 (stereo not drawn) ?
Pf Dd2 inh: inactive

Results for COC(=O)c1ccc2nc(CO[C@H]3CN(C4CCOCC4)C[C@H]3F)[nH]c2c1 ?
Pf Dd2 inh: inactive

How did Cc1ccc(NC(=O)c2nnn(Cc3ccccc3)c2N)cc1C do in these assays?
Pf Dd2 inh: inactive

What do the screens show for `Cc1cc(OCC(=O)c2ccc3c(c2)N(CCCC(=O)NCC2CC2)C(=O)CO3)ccc1Cl`?
Pf Dd2 inh: inactive

Results for CCOC(=O)C1CCN(C(=O)c2nn(-c3ccc(C)cc3)c(=O)c3c2c2ccccc2n3C)CC1 ?
Pf Dd2 inh: inactive

How did CC1CCN(c2nc3c(S(=O)(=O)c4ccc(Cl)cc4)nnn3c3ccsc23)CC1 do in these assays?
Pf Dd2 inh: inactive

Results for Cc1ccc(-c2nnc(Nc3ccc(F)cc3)c3ccccc23)cc1S(=O)(=O)N1CCN(C)CC1 ?
Pf Dd2 inh: 10µM

Results for COCCNc1ncnc2onc(-c3ccc(F)cc3)c12 ?
Pf Dd2 inh: inactive

How did CCc1noc(-c2cccn3c(CNC(=O)c4ccc(F)c(F)c4)nnc23)n1 do in these assays?
Pf Dd2 inh: inactive

How did CCCCCNc1ncnc2c1CN(C1CCNCC1)C(=O)CN2C do in these assays?
Pf Dd2 inh: inactive

What do the screens show for `O=C(c1ccc(Cl)cc1)N1CC2(CCCN2Cc2ccc(C(F)(F)F)cc2)Cc2ccccc21` (stereo not drawn)?
Pf Dd2 inh: 10µM
